Assay results from the supplement of paper PMC9334596.
Several values for one entry are separate records, joined by “and”; a condition that tells them apart may be missing. Equal entries are not always repeated. In all, about 5,300 compounds were measured (“PER2::LUC luminescence relative to vehicle control”: median about 0.96, highest 2% from about 1.3 on). For the sample, the highest values were picked, then their nearest neighbours and some compounds at random.

Tested on: mPer2Luc MEF
Test: PER2::LUC luminescence relative to vehicle control (fold of vehicle); higher = higher PER2::LUC reporter signal
Settings: 10 µM
Outline: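 Each value gives PER2::LUC luminescence as fold of vehicle control, measured with the ONE-Glo luciferase assay system in mouse embryonic fibroblasts carrying the mPer2Luc reporter. Cells grown in DMEM with 10% FBS at 37 °C and 5% CO2 were seeded at ~3000 per well in 384-well plates. Library compounds were added at 10 μM 48 h later, and readings were taken 24 h and 30 h after treatment.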

| SMILES | PER2::LUC luminescence (time after treatment 24 h) | PER2::LUC luminescence (time after treatment 30 h) |
| --- | --- | --- |
| C[C@@H](NC(=O)c1cc(C(=O)N[C@@H](Cc2ccccc2)[C@H](O)CNC2CC2)cc(N(C)S(C)(=O)=O)c1)c1ccccc1 | 1.01 | 1.09 |
| CCOC(=O)COc1ccc2c(=O)cc(-c3ccccc3)oc2c1 | 1.06 | 1.08 |
| NC1CCN(O)C1=O (single isomer, unassigned; (-)) | 1.08 | 1.01 |
| N#Cc1nccc(Oc2cccc(-c3ccc(CN)cc3)c2)n1 | 0.994 | 1.14 |
| O=C1Nc2nc(-c3c(O)cccc3OCC3CC3)cc([C@@H]3CCCNC3)c2CO1 | 0.574 | 0.66 |
| Cc1ccc(C(=O)Nc2ccc(S(=O)(=O)O)c3cc(S(=O)(=O)O)cc(S(=O)(=O)O)c23)cc1NC(=O)c1cccc(NC(=O)Nc2cccc(C(=O)Nc3cc(C(=O)Nc4ccc(S(=O)(=O)O)c5cc(S(=O)(=O)O)cc(S(=O)(=O)O)c45)ccc3C)c2)c1 | 0.964 and 0.875 | 0.981 and 0.97 |
| OCC1OC(n2cnc3c(NC4CCCCC4)ncnc32)C(O)C1O (configuration not stated) | 0.986 | 1.02 |
| Cc1nc(C(=O)N2CCC[C@H]2Cc2nnc(-c3ccccc3)o2)c(-c2ccccc2F)s1 | 1.06 | 0.881 |
| COc1cc2c(cc1OC)[C@H]1[C@@H](C)c3ccc(OC)c(OC)c3CN1CC2 | 0.954 | 0.973 |
| O=C(c1ccc(OCCN2CCCCC2)cc1)c1c(-c2ccc(O)cc2)sc2cc(O)ccc12 | 0.35 | 0.69 |
| CO[C@H]1C[C@H](O[C@@H]2/C(C)=C/C[C@@H]3C[C@@H](C[C@]4(CC[C@H](C)[C@H](C5CCCCC5)O4)O3)OC(=O)[C@H]3C=C(C)/C(=N\O)[C@H]4OCC(=C/C=C/[C@@H]2C)[C@@]34O)O[C@@H](C)[C@@H]1O | 0.989 | 0.929 |
| CCCNC[C@]1(O)[C@H](C)O[C@@H](O[C@H]2[C@H](C)[C@@H](O[C@@H]3O[C@H](C)C[C@H](N(C)C)[C@H]3O)[C@](C)(O)C[C@@H](C)CN[C@H](C)[C@@H](O)[C@](C)(O)[C@@H](CC)OC(=O)[C@@H]2C)C[C@@]1(C)OC | 1.05 | 0.881 |
| COc1ccc(-c2coc3cc(O)cc(O)c3c2=O)cc1 | 1.83 | 1.97 |
| CC(C)(O)c1ccc2c(c1)ncn2-c1cccc(-c2ccccc2C#N)c1 | 0.829 | 0.89 |
| COc1cc(-c2coc3cc(OC)c(OC)c(OC)c3c2=O)cc(OC)c1OC | 0.972 | 0.969 |
| CCOc1cccc(C(=O)c2ccc(O)c(O)c2O)c1 | 1.23 | 1.37 |
| OC[C@H]1O[C@@H](O[C@@H]2[C@@H](CO)OC(O)(CO)[C@H]2O)[C@H](O)[C@@H](O)[C@H]1O (mixture of isomers) | 1.12 | 1.37 |
| CC(C)c1c2cc(-c3ccnc(NC4CCC(NC5CCOCC5)CC4)n3)ccc2nn1C (configuration not stated) | 0.008 | 0.002 |
| COc1cccc(OC)c1C(=O)N[C@@H]1C(=O)N2[C@@H]1SC(C)(C)[C@@H]2C(=O)O | 0.867 | 0.823 |

| SMILES | PER2::LUC luminescence (time after treatment 24 h) | PER2::LUC luminescence (time after treatment 30 h) |
| --- | --- | --- |
| CC(C)C[C@H](N)C(=O)N[C@H](C(=O)N[C@H](C(=O)N[C@@H](Cc1ccc(O)cc1)C(=O)N1CCC[C@H]1C(=O)N[C@@H](Cc1c[nH]c2ccccc12)C(=O)N[C@H](C(=O)N[C@@H](CCC(N)=O)C(=O)N[C@@H](CCCN=C(N)N)C(=O)O)[C@@H](C)O)C(C)C)C(C)C | 0.942 | 0.916 |
| C#CCCC(=O)O | 1.07 | 0.985 |
| Cc1ccc(NC(=O)c2cccc(N(C)C)c2)cc1NC(=O)c1ccc(O)cc1 | 1.1 | 1.56 |
| c1cc(NC2CCNCC2)nc(-c2cnc3ccccn23)c1 | 0.506 | 0.487 |
| CCC[C@@H]1C[C@@H](C(=O)N[C@@H]([C@H]2O[C@H](SC)[C@H](O)[C@@H](O)[C@H]2O)[C@H](C)Cl)N(C)C1 | 1.08 | 1.93 |
| OCC1OC(n2cnc3c(NC4CCCC4)nc(Cl)nc32)C(O)C1O (configuration not stated) | 0.932 | 0.97 |
| CC(=O)Oc1ccccc1C(=O)Nc1ncc([N+](=O)[O-])s1 | 0.826 | 1.16 |
| Cn1nnc(-c2ccc(-c3ccc(N4C[C@@H](CO)OC4=O)cc3F)cn2)n1 | 1.01 | 1.09 |
| NC(=O)c1ccccc1Nc1ccnc(Nc2cccc(O)c2)n1 | 0.392 | 0.446 |
| CCN1CCN(Cc2ccc(NC(=O)Nc3ccc(Oc4cc(NC)ncn4)cc3)cc2C(F)(F)F)CC1 | 0.107 | 0.14 |
| CCOc1ccc(C(Nc2ccccn2)c2ccc3ccc(C)nc3c2O)cc1C (configuration not stated) | 1.13 | 1.13 |
| C[C@@](N)(C(=O)O)c1ccc(C(=O)O)cc1 | 1.01 | 0.938 |
| CCCCN1CCCC1CNC(=O)c1cc(C#N)c2ccccc2c1OC (configuration not stated) | 1 | 1.58 |
| COc1cccc(NC(=O)/C=C/c2ccc(Cl)cc2)c1 | 1.39 | 1 |
| Nc1ccc(CCNc2ncnc3c2ncn3C2OC(CO)C(O)C2O)cc1 (configuration not stated) | 0.951 | 0.857 |
| CC(N)(C(=O)O)c1ccc(C(=O)O)cc1 (racemic) | 0.971 | 0.694 |
| COc1cc(-c2ccc(=O)[nH]n2)ccc1OC(F)F | 0.97 | 0.924 |
| O=C1CN(/N=C/C=C/c2ccc([N+](=O)[O-])o2)C(=O)N1 | 1.04 | 1.01 |
| Cc1cc(=O)oc2cc(O)ccc12 | 1.01 and 1.08 and 0.784 | 0.94 and 0.807 and 0.997 |

| SMILES | PER2::LUC luminescence (time after treatment 24 h) | PER2::LUC luminescence (time after treatment 30 h) |
| --- | --- | --- |
| CC(=O)CCCCn1cnc2c1c(=O)n(C)c(=O)n2C | 0.931 | 0.944 |
| O=C(/C=C/c1ccc(O)c(O)c1)O[C@@H]1C[C@](O)(C(=O)O)C[C@@H](O)[C@H]1O | 1.8 | 1.28 |
| O=c1c2ccccc2nc2n1CCc1c-2[nH]c2ccccc12 | 1.36 | 1.51 |
| COc1ccc(CCN2CN=C(SCc3ccc(Cl)cc3)NC2)cc1OC | 0.912 | 0.83 |
| CCOC(=O)c1ccc(N(C)c2csc(-c3ccccc3)n2)cc1 | 1.19 | 1.58 |
| COc1ccc(-c2coc3c(O)c(O)c(OC)cc3c2=O)cc1 | 1.31 | 1.23 |
| CN1CC(=O)N=C1NC(=O)Nc1cccc(Cl)c1 | 0.949 | 1.1 |
| COc1ccc(C[C@H]2c3cc(OC)c(OC)cc3CC[N+]2(C)C)cc1OC | 0.944 | 0.889 |
| CN(C/C=C/c1ccccc1)Cc1cccc2ccccc12 | 0.5 | 0.535 |
| CC(C)Oc1ccc2c(=O)c(-c3ccccc3)coc2c1 | 1.9 | 1.92 |
| O=C(O)c1cc(=O)c2c(Cl)cc(Cl)cc2[nH]1 | 1.04 | 1 |
| O=C(CS(=O)(=O)Cc1ccccc1)N1CCOCC1 | 0.841 | 0.781 |
| CC[N+]1(C)C2CCC1CC(OC(=O)C1CCC(C(=O)OC3CC4CCC(C3)[N+]4(C)CC)(c3ccccc3)c3ccccc31)C2 (configuration not stated) | 0.898 | 0.961 |
| Cc1ccccc1-n1c([C@H](C)Nc2nc(N)nc3nc[nH]c23)nc2cccc(C)c2c1=O | 0.801 | 0.66 |
| CN1CCN(C2CCC(n3cc(-c4ccc(Oc5ccccc5)cc4)c4c(N)ncnc43)CC2)CC1 (configuration not stated) | 0.091 | 0.137 |
| CC(C)CCC[C@@H](C)[C@H]1CC[C@H]2[C@@H]3CC=C4C[C@@H](O)CC[C@]4(C)[C@H]3CC[C@]12C | 0.926 | 0.923 |
| Cc1occc1C(=O)n1ccnc1 | 0.986 | 0.971 |
| CN1CCc2ccccc2Cc2[nH]c3ccccc3c2CC1 | 1.11 | 0.824 |
